# Data published in PubChem BioAssay (Tox21).
# Where “and” joins values, the source holds several entries; their conditions need not be identical. Identical values can stand only once. Where a structure was tested more than once in an assay, its records may differ in their call. Calls of active or inactive are those of the source. A call without a number means that no potency is given here. Unless noted, calls come from the whole dose curve; as a rule, active = well fitted curve in the direction sought with a large enough effect in the repeat runs; inconclusive = weak or mixed curves; inactive = no such curve, though single readings can be large; an effect the other way counts as inactive or inconclusive.
# Legend:
# [1] = qHTS assay to identify small molecule antagonists of the thyroid receptor (TR) signaling pathway - cell viability counter screen (AID 743064); note: nearly all actives have a fitted effect of over 50% in size; note: potency is the fitted concentration of half-maximal effect
# Outline: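 GH3.TRE-Luc rat pituitary cells dosed after 4 hr plating, co-stimulated with T3 at 1 nM final, incubated 23.5 h at 37 C. Viability measured in the same wells by CellTiter-Fluor fluorescence after 30 min further at 37 C.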
# [2] = qHTS assay to identify small molecule antagonists of the thyroid receptor (TR) signaling pathway (AID 743065); note: nearly all actives have a fitted effect of over 55% in size; note: potency is the fitted concentration of half-maximal effect
# Outline: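 GH3.TRE-Luc rat pituitary cells carrying two TR response elements driving luciferase were plated for 4 h, given compound plus 1 nM T3 (final), and incubated 23.5 h at 37 C. ONE-Glo luminescence measured reporter inhibition; CellTiter-Fluor fluorescence tracked cytotoxicity.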
# [3] = test system: thyroid hormone receptor (rat, GH3 cells); test: qHTS assay to identify small molecule agonists of the thyroid receptor (TR) signaling pathway (AID 743066; calls by dose curve)
# [4] = qHTS assay to identify small molecule antagonists of the estrogen receptor alpha (ER-alpha) signaling pathway - cell viability counter screen (AID 743074; calls by dose curve; note: nearly all actives have a fitted effect of over 45% in size; note: potency is the fitted concentration of half-maximal effect)
# [5] = qHTS assay to identify small molecule antagonists of the estrogen receptor alpha (ER-alpha) signaling pathway using the BG1 cell line - cell viability counter screen (AID 743081);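 note: compound given together with 17beta-estradiol as the ER stimulus; nearly all actives have a fitted effect of over 45% in size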; note: potency is the fitted concentration of half-maximal effect
# Aromatase (Homo sapiens) = Aromatase (Homo sapiens) (UniProt P11511); test: qHTS assay to identify aromatase inhibitors (AID 743083); note: nearly all actives have a fitted effect of over 55% in size; note: potency is the fitted concentration of half-maximal effect
# [6] = qHTS assay to identify aromatase inhibitors - cell viability counter screen (AID 743084);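 note: cells stimulated with testosterone during compound exposure; nearly all actives have a fitted effect of over 55% in size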; note: potency is the fitted concentration of half-maximal effect
# [7] = qHTS assay to identify small molecule that activate the aryl hydrocarbon receptor (AhR) signaling pathway - cell viability counter screen (AID 743086); note: nearly all actives have a fitted effect of over 45% in size; note: potency is the fitted concentration of half-maximal effect
# Outline: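 HepG2-AhR-luc (HG2L7.5c1) cells, 4000/well, were preincubated 5 h at 37C, exposed to compound in qHTS format for 24 hr at 37C, then given CellTiter-Fluor for 30 min; viability was read as fluorescence in the reporter wells.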
# [8] = target: Peroxisome proliferator-activated receptor gamma (Homo sapiens) (UniProt P37231); test: qHTS assay to identify small molecule agonists of the peroxisome proliferator-activated receptor gamma (PPARg) signaling pathway (AID 743094; active = well fitted activation curve with a large enough effect in the signal ratio in the repeat runs, not every such curve was filed as active; inconclusive = weak or mixed curves, or effect the other way; inactive = no such curve, though single readings can be large or run the other way; the % refers to the signal ratio)
# Outline: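 Agonist activity was taken from a beta-lactamase reporter (FRET substrate, 1 h at room temperature) in HEK293H cells carrying a PPARg UAS-bla construct. Compounds in DMSO were incubated 17 h at 37C after a 5 h cell pre-incubation.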
# [9] = target: Peroxisome proliferator-activated receptor gamma (Homo sapiens) (UniProt P37231); test: qHTS assay to identify small molecule antagonists of the peroxisome proliferator-activated receptor gamma (PPARg) signaling pathway (AID 743191; calls by dose curve; note: nearly all actives have a fitted effect of over 30% in size; note: potency is the fitted concentration of half-maximal effect)
# Outline: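 GeneBLAzer PPARg UAS-bla HEK293H cells carrying a UAS-driven beta-lactamase reporter were plated at 3000 cells/well, preincubated 5 h at 37C, then given compound for 17 h at 37C; LiveBLAzer B/G FRET substrate was read after 1 h at room temperature.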
# [10] = qHTS assay to identify small molecule antagonists of the peroxisome proliferator-activated receptor gamma (PPARg) signaling pathway - cell viability counter screen (AID 743194); conditions: Potency: co-treated with 50 nM rosiglitazone unless noted; note: nearly all actives have a fitted effect of over 55% in size; note: potency is the fitted concentration of half-maximal effect
# Outline: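 PPARg-UAS-bla HEK293H cells were plated, rested 5 h at 37 C, then treated with compounds plus rosiglitazone (50 nM final) for 17 h at 37 C; viability was then read by CellTiter-Glo luminescence after 30 min at room temperature.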
# [11] = qHTS assay for small molecule agonists of the antioxidant response element (ARE) signaling pathway (AID 743202; active = well fitted activation curve with a large enough effect in the signal ratio in the repeat runs, not every such curve was filed as active; inconclusive = weak or mixed curves, or effect the other way; inactive = no such curve, though single readings can be large or run the other way; the % refers to the signal ratio)
# Outline: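 Steps: seed ARE-bla HepG2 cells (2,000/well); incubate 5 h at 37 C; add compounds by pin tool; incubate 16 h at 37 C; add FRET substrate; read fluorescence after 2 h at RT.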
# [12] = qHTS assay for small molecule agonists of the antioxidant response element (ARE) signaling pathway - cell viability counter screen (AID 743203; calls by dose curve; note: nearly all actives have a fitted effect of over 55% in size; note: potency is the fitted concentration of half-maximal effect)
# Outline: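 Viability counter screen: CellTiter-Glo luminescence, read after 30 min at room temperature, in ARE-bla HepG2 wells. Compound exposure lasted 16 h at 37C/5% CO2, following a 5 h pre-incubation of the cells after plating.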
# [13] = qHTS assay for small molecule activators of the heat shock response signaling pathway - cell viability counter screen (AID 743209); note: nearly all actives have a fitted effect of over 50% in size; note: potency is the fitted concentration of half-maximal effect
# Outline: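 Cytotoxicity counter screen run in the same wells as the heat-shock bla reporter assay: HeLa HSE-bla cells, 5 h compound exposure at 37 C, viability read by CellTiter-Glo luminescence.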
# [14] = qHTS assay for small molecule activators of the heat shock response signaling pathway (AID 743210; active = well fitted activation curve with a large enough effect in the signal ratio in the repeat runs, with a control signal flat, not every such curve was filed as active; inconclusive = weak or mixed curves; the % refers to the signal ratio;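 note: HeLa cells with beta-lactamase reporter driven by heat shock elements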)
# Outline: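 Activation of heat shock element-controlled beta-lactamase expression is measured in HeLa cells by LiveBLAzer FRET fluorescence, with compound exposure lasting 5 h at 37 C and substrate loading 2.5 h at room temperature.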
# [15] = target: Aryl hydrocarbon receptor (Homo sapiens) (UniProt P35869); test: qHTS assay to identify small molecule that activate the aryl hydrocarbon receptor (AhR) signaling pathway (AID 743085); note: nearly all actives have a fitted effect of over 15% in size; note: potency is the fitted concentration of half-maximal effect;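 for activation: HG2L7.5c1 human HepG2 liver cells with stably integrated DRE-driven firefly reporter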
# Outline: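 HepG2 cells stably carrying a 20-DRE firefly luciferase reporter (HG2L7.5c1) treated with compound for 24 hr at 37C. Luciferase read by ONE-Glo luminescence, with CellTiter-Fluor viability read first.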
# [16] = target: Estrogen receptor (Homo sapiens) (UniProt P03372); test: qHTS assay to identify small molecule agonists of the estrogen receptor alpha (ER-alpha) signaling pathway (AID 743075; calls by dose curve; note: potency is the fitted concentration of half-maximal effect)
# [17] = qHTS assay to identify small molecule antagonists of the estrogen receptor alpha (ER-alpha) signaling pathway using the BG1 cell line (AID 743080; calls by dose curve;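 note: BG1 cells stimulated with 17beta-estradiol alongside compound; nearly all actives have a fitted effect of over 25% in size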; note: potency is the fitted concentration of half-maximal effect)
# Outline: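 Readout is ONE-Glo luminescence, taken 30 min at room temperature after reagent addition, preceded by a CellTiter-Fluor viability read; BG1-Luc-4E2 cells had received compound and 17beta-estradiol for 21.5 h at 37 C.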
# [18] = target: Estrogen receptor (Homo sapiens) (UniProt P03372); test: qHTS assay to identify small molecule agonists of the estrogen receptor alpha (ER-alpha) signaling pathway using the BG1 cell line (AID 743079); conditions: BG1Luc4E2 cells, ERE-luciferase agonist, 22 h; activation: at 70.3 µM (top of the series); note: nearly all actives have a fitted effect of over 20% in size; note: potency is the fitted concentration of half-maximal effect
# [19] = target: Estrogen receptor (Homo sapiens) (UniProt P03372); test: qHTS assay to identify small molecule antagonists of the estrogen receptor alpha (ER-alpha) signaling pathway (AID 743069; active = well fitted curve in the direction sought with a large enough effect in the signal ratio in the repeat runs, not every such curve was filed as active; inconclusive = weak or mixed curves, or effect the other way; inactive = no such curve, though single readings can be large or run the other way; the % refers to the signal ratio; note: potency is the fitted concentration of half-maximal effect)
# Outline: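 Screening used a UAS-driven beta-lactamase reporter integrated into HEK293 cells expressing ER-alpha, stimulated with 17beta-estradiol alongside test compounds over 18 hr at 37C; signal came from LiveBLAzer B/G FRET fluorescence.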
# Sequence of Aryl hydrocarbon receptor (Homo sapiens) (P35869 whole entry, looked up): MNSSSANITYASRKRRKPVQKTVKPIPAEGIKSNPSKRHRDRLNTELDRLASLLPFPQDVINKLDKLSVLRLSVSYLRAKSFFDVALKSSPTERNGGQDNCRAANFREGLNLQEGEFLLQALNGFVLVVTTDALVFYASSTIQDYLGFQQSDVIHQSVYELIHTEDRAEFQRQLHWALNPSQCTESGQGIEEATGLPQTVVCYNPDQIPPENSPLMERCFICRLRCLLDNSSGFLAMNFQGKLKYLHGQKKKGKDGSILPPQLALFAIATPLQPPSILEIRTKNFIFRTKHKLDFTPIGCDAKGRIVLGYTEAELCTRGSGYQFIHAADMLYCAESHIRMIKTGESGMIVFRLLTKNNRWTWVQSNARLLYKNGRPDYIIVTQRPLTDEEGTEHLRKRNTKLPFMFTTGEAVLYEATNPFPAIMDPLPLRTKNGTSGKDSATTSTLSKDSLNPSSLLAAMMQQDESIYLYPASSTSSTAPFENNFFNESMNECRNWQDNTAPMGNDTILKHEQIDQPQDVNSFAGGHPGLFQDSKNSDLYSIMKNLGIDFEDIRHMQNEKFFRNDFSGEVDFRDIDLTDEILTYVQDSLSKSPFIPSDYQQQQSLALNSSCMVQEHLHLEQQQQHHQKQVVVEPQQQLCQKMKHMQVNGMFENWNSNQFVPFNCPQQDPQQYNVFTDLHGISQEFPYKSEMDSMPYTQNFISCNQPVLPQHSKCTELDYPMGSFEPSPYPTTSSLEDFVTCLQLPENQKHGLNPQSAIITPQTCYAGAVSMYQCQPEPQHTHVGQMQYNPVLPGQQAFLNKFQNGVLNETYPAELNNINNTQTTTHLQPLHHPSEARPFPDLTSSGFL
# Sequence of Aromatase (Homo sapiens) (P11511 whole entry, looked up): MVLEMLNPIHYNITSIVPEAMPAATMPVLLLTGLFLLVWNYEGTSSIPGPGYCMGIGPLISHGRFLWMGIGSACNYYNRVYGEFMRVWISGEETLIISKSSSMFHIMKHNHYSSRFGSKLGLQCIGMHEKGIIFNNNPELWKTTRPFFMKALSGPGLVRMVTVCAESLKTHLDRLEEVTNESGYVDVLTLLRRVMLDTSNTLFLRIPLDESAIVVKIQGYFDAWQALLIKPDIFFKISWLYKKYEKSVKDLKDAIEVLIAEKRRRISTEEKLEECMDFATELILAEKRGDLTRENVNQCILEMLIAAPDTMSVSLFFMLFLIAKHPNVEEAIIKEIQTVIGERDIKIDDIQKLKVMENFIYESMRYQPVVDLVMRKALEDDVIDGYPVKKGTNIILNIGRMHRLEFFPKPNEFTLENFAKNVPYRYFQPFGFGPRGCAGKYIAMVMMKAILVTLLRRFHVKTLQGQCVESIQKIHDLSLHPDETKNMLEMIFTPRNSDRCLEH
# Sequence of Peroxisome proliferator-activated receptor gamma (Homo sapiens) (P37231 whole entry, looked up): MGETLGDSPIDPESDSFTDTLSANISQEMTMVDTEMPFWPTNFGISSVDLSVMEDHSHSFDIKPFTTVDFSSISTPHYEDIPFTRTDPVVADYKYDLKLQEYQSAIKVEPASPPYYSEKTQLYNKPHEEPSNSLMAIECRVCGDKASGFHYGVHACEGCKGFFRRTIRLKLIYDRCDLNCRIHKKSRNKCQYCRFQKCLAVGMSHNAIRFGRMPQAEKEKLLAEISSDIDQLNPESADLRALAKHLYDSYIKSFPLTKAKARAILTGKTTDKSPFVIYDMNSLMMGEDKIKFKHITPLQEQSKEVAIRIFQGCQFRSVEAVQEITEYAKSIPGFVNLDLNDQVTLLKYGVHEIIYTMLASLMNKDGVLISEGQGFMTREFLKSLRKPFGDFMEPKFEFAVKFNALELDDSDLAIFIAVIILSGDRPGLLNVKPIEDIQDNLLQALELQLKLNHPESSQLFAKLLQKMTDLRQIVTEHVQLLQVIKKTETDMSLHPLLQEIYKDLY
# Sequence of Estrogen receptor (Homo sapiens) (P03372 whole entry, looked up): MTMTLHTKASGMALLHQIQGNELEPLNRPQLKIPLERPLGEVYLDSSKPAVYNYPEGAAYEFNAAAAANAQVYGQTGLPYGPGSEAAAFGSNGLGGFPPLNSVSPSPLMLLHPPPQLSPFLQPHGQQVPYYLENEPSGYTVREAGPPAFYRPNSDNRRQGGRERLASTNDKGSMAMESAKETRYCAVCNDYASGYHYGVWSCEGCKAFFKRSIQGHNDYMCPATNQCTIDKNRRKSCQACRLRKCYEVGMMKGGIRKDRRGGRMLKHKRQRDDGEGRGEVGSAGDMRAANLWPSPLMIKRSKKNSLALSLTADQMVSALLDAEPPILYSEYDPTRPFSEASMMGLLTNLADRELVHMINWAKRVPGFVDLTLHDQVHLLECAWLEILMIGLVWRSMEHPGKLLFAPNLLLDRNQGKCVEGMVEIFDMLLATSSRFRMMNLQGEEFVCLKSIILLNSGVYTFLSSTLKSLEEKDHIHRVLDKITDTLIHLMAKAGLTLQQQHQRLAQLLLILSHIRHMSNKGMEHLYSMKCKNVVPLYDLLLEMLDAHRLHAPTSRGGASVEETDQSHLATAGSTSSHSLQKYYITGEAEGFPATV
SMILES,Potency [1],Potency [2],Potency [3],Potency [4],Potency [5],Potency (Aromatase (Homo sapiens)),Potency [6],Potency [7],Potency [8],Potency [9],Potency [10],Potency [11],Potency [12],Potency [13],Potency [14],Potency [15],Potency [16],Potency [17],Potency [18],Potency [19]
CNC(=O)O/N=C(\C)C(C)S(C)(=O)=O (configuration not stated),inactive,inactive,inactive,inactive,inactive,inactive,inactive,inactive,inactive,inactive,inactive,inactive,inactive,inactive,inactive,–,–,–,–,–
Cc1ccc(C)c2ccccc12,inactive,inactive,inactive,inactive,inactive,inactive,inactive,–,inactive,–,–,inactive,inactive,inactive,inactive,inactive,–,–,–,–
CO/N=C(\C(=O)OC)c1ccccc1CO/N=C(\C)c1cccc(C(F)(F)F)c1,34.4 µM (active),969 nM (active),inactive,–,–,61.1 µM (active),–,–,–,–,–,–,–,inactive,–,inactive,–,–,–,–
C1=CCC=C1,inactive,inactive,inactive,inactive,inactive,–,inactive,inactive,–,–,inactive,inactive,inactive,inactive,–,–,–,–,–,–
O=C(N[C@@H]1N=C(c2ccccc2F)c2cccc3c2N(CC3)C1=O)c1cc2ccccc2[nH]1,inactive,6680 nM (active),inactive,–,–,–,inactive,–,–,–,inactive,–,inactive,inactive,–,0.0668 µM (active),–,–,–,–
CCC(C)Br (configuration not stated),inactive,inactive,inactive,inactive,inactive,inactive,inactive,inactive,–,inactive,–,inactive,inactive,–,inactive,–,–,–,–,–
CCOP(=O)(OCC)Oc1nc(Cl)c(Cl)cc1Cl,60.8 µM (active),24200 nM (active),inactive,–,inactive,27.1 µM (active),–,–,inactive,1.37 µM (active),–,–,–,inactive,–,–,12.2 µM [inconclusive] (active),48.3 µM (active),–,–
COP(=O)(OC)Oc1ccc([N+](=O)[O-])cc1,inactive,inactive,inactive,–,inactive,34.4 µM (active),inactive,inactive,–,17.4 µM (active),–,–,inactive,inactive,–,inactive,inactive,inactive,inactive,–
CCOP(=O)(OCC)Oc1cc(C)nc(C(C)C)n1,inactive,inactive,inactive,inactive,inactive,inactive,inactive,inactive,–,–,–,–,inactive,inactive,–,–,–,–,–,–
O=C1C2(Cl)C3(Cl)C4(Cl)C(Cl)(Cl)C5(Cl)C3(Cl)C1(Cl)C5(Cl)C24Cl (configuration not stated),9.53 µM (active) and 13.1 µM (active),9.53 µM (active) and 11.7 µM (active),inactive,54 µM (active),inactive,26.9 µM (active) and 52.2 µM (active),26.9 µM (active) and 52.2 µM (active),–,–,–,38300 nM (active),–,67.5 µM (active) and 58.5 µM (active),48.2 µM (active),–,inactive,–,–,–,–
O=S1OCC2C(CO1)C1(Cl)C(Cl)=C(Cl)C2(Cl)C1(Cl)Cl (configuration not stated),61.2 µM (active) and 54.4 µM (active),61.2 µM (active) and 61.1 µM (active),–,inactive,inactive,27.3 µM (active),48.6 µM (active),inactive,inactive,–,55 µM (active) and 24.5 µM (active),–,54.4 µM (active),24.5 µM (active),–,inactive,43.7 µM [inconclusive] (active) and inactive,61.2 µM (active) and 61.1 µM (active),1.94 µM (active),inactive
[C-]1=CC=CC1.[Cl][Zr+2][Cl].c1cc[cH-]c1,inactive,inactive,inactive,inactive,inactive,–,inactive,inactive,–,–,inactive,inactive,inactive,inactive,–,–,–,–,–,–
CCOC(=O)CCN(SN(C)C(=O)Oc1cccc2c1OC(C)(C)C2)C(C)C,inactive,inactive,–,inactive,inactive,inactive,inactive,inactive,inactive,–,inactive,inactive,inactive,inactive,–,–,inactive,inactive,inactive,–
NC(=O)C(Cl)Cl,inactive,inactive,inactive,inactive,inactive,inactive,inactive,–,–,inactive,inactive,inactive,inactive,inactive,inactive,–,–,–,–,–
CC(=O)[O][Pb]([c]1ccccc1)([c]1ccccc1)[c]1ccccc1,0.686 µM (active),77 nM (active),–,6.92 µM (active),10.9 µM (active),0.193 µM (active),0.193 µM (active),3.86 µM (active),–,–,110 nM (active),–,0.172 µM (active),9.77 µM (active),–,inactive,49 µM [inconclusive] (active),–,–,54.9 µM [cytotoxic] (active)
Oc1ccc2[nH]cc(CCCCN3CC=C(c4ccccc4)CC3)c2c1,8.41 µM (active),11900 nM (active),inactive,inactive,–,inactive,inactive,–,–,–,–,–,inactive,inactive,–,inactive,–,–,–,–
N#CC(C#N)=NNc1cccc(Cl)c1,3.44 µM (active),969 nM (active),–,–,5.45 µM (active),2.73 µM (active),9.69 µM (active),15.4 µM (active),–,–,490 nM (active),–,27.3 µM (active),–,–,–,–,2.17 µM (active),–,0.692 µM [inconclusive] (active)
